# Records with an inconclusive call do not appear. Where a call stands in place of a potency, no number is given. The source made the active and inactive calls. The call rests on the fitted dose curve; in most records, active means well fitted cell-killing curve with a large enough effect; inconclusive means small, poorly fitted or top-dose-only effect, or effect the other way; inactive means no such curve, though single readings can be large or run the other way.
# What was measured:
# [1] = Viability qHTS for spleen associated tyrosine kinase inhibitor (SYKi) naive MV4-11 cells (AID 1963823); details: MV4-11 AML viability, CellTiter-Glo luminescence, 72 h; series mostly up to 45 µM; further: nearly all actives have a fitted effect of over 40% in size
# Procedure, shortened: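 Luminescence from CellTiter-Glo, developed 10 min at room temperature, gave viability of MV4-11 cells never exposed to SYK inhibitor. Cells (500/well) had been incubated with compounds for 72 hr under standard culture conditions.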
# [2] = Viability qHTS for spleen associated tyrosine kinase inhibitor (SYKi) drug resistant MV4-11 cells (AID 1963824); details: SYKi-resistant MV4-11 viability, CellTiter-Glo, 72 h; series mostly up to 45 µM; further: nearly all actives have a fitted effect of over 35% in size
# Procedure, shortened: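 SYK-inhibitor-resistant MV4-11 AML cells were seeded at 500 per well onto compound and cultured 72 hours (37 °C, 5% CO2). CellTiter-Glo was then added, and after 10 min at room temperature, luminescence gave viability.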
# Potency means the concentration at half of the fitted maximal effect.
Compound,Potency [1],Potency [2]
O=C(OC1C=C(CO)C2C(OC3OC(CO)C(O)C(O)C3O)OC=CC12O)c1ccc(O)cc1 (configuration not stated),inactive,inactive
CC1=C2C(=O)C=C(CO[C@@H]3O[C@H](CO)[C@@H](O)[C@H](O)[C@H]3O)[C@@H]2[C@H]2OC(=O)[C@H](C)[C@@H]2CC1,inactive,inactive
CC(C)(C#N)c1ccc(N2C(=O)OCc3cnc4ccc(-c5cnc6ccccc6c5)cc4c32)cc1,1030 nM (active),1460 nM (active)
COc1cc2nc(C3CC3)nc(N3CCN(c4ccccc4OC)CC3)c2cc1OC,16400 nM (active),14600 nM (active)
O=C(CCc1nnc2n(Cc3ccc(Cl)cc3)c(=O)c3ccccc3n12)NCCC1=CCCCC1,inactive,inactive
C=C1CC2C3(C)C=CC(=O)OC(C)(C)C3CC(OC(C)=O)C2(C)C2C(=O)OC(C)C(=O)C12C (configuration not stated),inactive,inactive
C=C[C@H]1[C@H](O[C@@H]2O[C@H](CO)[C@@H](O)[C@H](O)[C@H]2O)OC=C(C(=O)OC)[C@H]1C[C@@H]1N[C@H](C(=O)O)Cc2c1[nH]c1ccccc21,inactive,inactive
CC(=O)O[C@H]1[C@@H](O)[C@H](O[C@H]2[C@@H]3C=CO[C@@H](O[C@H]4O[C@@H](CO)[C@H](O)[C@@H](O)[C@@H]4O)[C@@H]3[C@@]3(CO)O[C@@H]23)O[C@@H](C)[C@@H]1OC(=O)/C=C/c1ccccc1,inactive,inactive
Cc1ccc(C)c(S(=O)(=O)n2cnc3ccccc32)c1,inactive,inactive
CC(C)[C@H]1CC[C@@]2(O)COC(=O)[C@H]2[C@@H]1/C=C(\CO)C(=O)O,inactive,inactive
O=c1ccn(C2OC(CO)C(O)C2O)c(=O)[nH]1 (configuration not stated),inactive,2060 nM (active)
